Assay results reported in PubChem BioAssay AID602350 (Broad Institute, 2012).
Potency and affinity values are given separately. Activity calls are given as the source filed them.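 The calls were made as follows: active = absorbance falls by 30% or more versus neutral controls, with a potency fitted within twice the top valid dose; inconclusive = no clear call, values can overlap the other calls; inactive = change opposite to expected direction, plus the rest.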

target: Protein disulfide-isomerase (Homo sapiens) (UniProt P07237); test: inhibition of PDI-driven insulin aggregation – biochemical, turbidity, absorbance, cherry-picked samples, dose response (AID 602350); details: recombinant PDI insulin aggregation, absorbance 650 nm, 90 min; series mostly up to 19.5 µM
Sequence (P07237 whole entry, looked up): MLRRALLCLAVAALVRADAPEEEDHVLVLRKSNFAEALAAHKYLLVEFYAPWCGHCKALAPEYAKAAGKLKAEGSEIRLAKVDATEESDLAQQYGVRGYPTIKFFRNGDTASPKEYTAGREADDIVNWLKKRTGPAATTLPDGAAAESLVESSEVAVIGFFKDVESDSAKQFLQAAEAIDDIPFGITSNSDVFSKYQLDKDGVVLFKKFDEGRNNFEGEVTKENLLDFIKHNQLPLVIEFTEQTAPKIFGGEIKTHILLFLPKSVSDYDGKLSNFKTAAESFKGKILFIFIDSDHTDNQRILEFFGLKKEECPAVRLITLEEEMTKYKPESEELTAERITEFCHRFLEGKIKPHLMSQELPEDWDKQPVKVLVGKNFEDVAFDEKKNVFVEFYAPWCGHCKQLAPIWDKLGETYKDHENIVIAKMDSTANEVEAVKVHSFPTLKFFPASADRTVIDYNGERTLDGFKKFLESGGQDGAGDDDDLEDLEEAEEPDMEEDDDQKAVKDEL

outcome, inactive:
CC[C@]12c3[nH]c4cc(-c5ccco5)ccc4c3CCN1C(=O)[C@@H](CC(=O)NCC13CC4CC(CC(C4)C1)C3)C[C@@H]2C(=O)N1CCN(C(=O)c2ccco2)CC1, CN(C)c1ccc(NC(=O)CN2C(=O)CC(c3ccccc3)=Nc3ccccc32)cc1, CCOC(=O)C1(CCOc2ccccc2)CCN(Cc2cccc(F)c2)CC1, CNC[C@@H]1Oc2c(NS(C)(=O)=O)cccc2C(=O)N([C@@H](C)CO)C[C@H]1C, CCCCNC(=O)Nc1ccon1, COc1cc(C2C(C#N)=C(N)Oc3cc(O)ccc32)cc(OC)c1OC (centres undefined), COc1cc(C2C(C(C)=O)=C(O)C(=O)N2CCc2c[nH]c3ccccc23)ccc1O (centres undefined), C[C@@H](CN1C2=NC[C@H](Cc3ccc(O)cc3)N2C[C@H]1Cc1ccc(O)cc1)NC(=O)CCC1CCCCC1, CCOC(=O)C1(CCOc2ccccc2)CCN(Cc2ccc(OC)cc2)CC1, COc1ccc(C2c3ccc(O)cc3Oc3ncn4nc(-c5cccnc5)nc4c32)cc1OC (centres undefined), CC(O)(c1cccnc1)c1nc(-c2cc(F)cc(F)c2)cs1 (centres undefined), Cc1ccc(CN(c2ccc(C(=O)NCc3ccccn3)cc2)S(C)(=O)=O)cc1, O=c1[nH]c(C2CCN(S(=O)(=O)c3ccc(C(F)(F)F)cc3)CC2)nc2c1nnn2Cc1ccc(F)cc1, COc1c(Br)cc(C(N)=O)cc1OCc1ccccc1, COc1ccc(OCCN2CCC(C(=O)NC(c3ccsc3)c3ccccc3C)CC2)cc1 (centres undefined), CC[C@]12c3[nH]c4cc(-c5ccco5)ccc4c3CCN1C(=O)[C@@H](CC(=O)NCc1ccco1)C[C@@H]2C(=O)N1CCN(C(=O)c2ccco2)CC1, CC(=O)Oc1ccccc1C(=O)C=Cc1cccc([N+](=O)[O-])c1, CCOC(=O)c1ccc(NC(=O)C2(c3ccc(Cl)cc3)CCCC2)cc1, Cc1noc(C)c1C(=O)OCC(=O)NCCc1ccc(Cl)cc1, O=C(Nc1nc2ccccc2s1)c1cccc(S(=O)(=O)N2CCc3ccccc32)c1, CCOC(=O)CN(c1ccccc1)S(=O)(=O)c1ccc(F)cc1, Cc1c(-n2cc(C(=O)c3cc(Br)ccc3O)cc(C#N)c2=O)c(=O)n(-c2ccccc2)n1C, CCOc1ccc2nc(NS(=O)(=O)Cc3ccccc3)sc2c1, Cc1cccc(C(=O)OCC(=O)N2CCCCCC2)c1O, CCOc1ccccc1CN1CCNC(=O)C1CC(=O)NCc1nccn1CC (centres undefined), C[C@@H]1CN([C@H](C)CO)C(=O)Cc2cc(NC(=O)Nc3ccccc3)ccc2O[C@@H]1CN(C)Cc1ccccc1, COc1cc2c(cc1OC)C1C(C(=O)Nc3ccccc3N3CCN(C)CC3)c3ccccc3C(=O)N1CC2 (centres undefined), CCCCn1c(SCC(=O)Nc2ccc(C)c(S(=O)(=O)N3CCOCC3)c2)nnc1C(CC)N(C)C (centres undefined), O=C(NCc1ccncc1)Nc1cc(Cl)ccc1Cl, CCCN(CCC)S(=O)(=O)c1ccc(C(=O)Nc2nnc(COC)o2)cc1, COc1ccc(OC)c(CN2CCN(Cc3cc(=O)oc4cc(O)ccc34)CC2)c1, O=C1NC(Cc2ccc(O)cc2)c2nc3cc(Cl)ccc3c(=O)n2-c2ncccc21 (centres undefined), O=C1[C@@H]2C(Cc3ccc(O)cc3)NC3(C(=O)Nc4ccc(F)cc43)[C@@H]2C(=O)N1c1ccccc1 (some centres undefined), COc1ccc(/C=C/C(=O)c2cc(F)ccc2OC(=O)c2ccccc2OC)cc1OC, COc1cc(C(C)=O)ccc1OCC(=O)NCCCn1nc(C)cc1C, COC(=O)C(Cc1ccc(O)cc1)N1Cc2ccccc2C1=O (centres undefined), O=C(c1ccc(OCCN2CCCCC2)cc1)c1c(-c2ccc(O)cc2)sc2cc(O)ccc12, COc1ccc(OC)c2[nH]c(=O)c(CCNC(=O)C(=O)c3c(C)[nH]c4ccccc34)cc12, CC(=O)c1cc(-c2ccccc2)n(CC(=O)Nc2cccc(C)c2)c1C
